Only some compounds are listed: those with a hit (about 2.8% of all), similar ones and a draw of the others.
Pol eta inh-1: blocks human DNA polymerase eta activity; recombinant Pol eta, fluorescent DNA replication assay; Potency, µM (top dose mostly 114 µM), for the others: at the top dose activity change, negative = inhibition, most hits filed as inhibitors; 1.2% of 390,000 active; further: potency means the concentration at half of the fitted maximal effect; on the % scale 0 is the no-effect control and ±100 the full control effect
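Fluorescent replication assay: 50 nM final substrate added after a 15 min room-temperature compound preincubation with 10 nM enzyme. Signal taken at 0 min and again at 10 min.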
Pol kappa inh-1: inhibitors of human DNA polymerase kappa; 0.53% of 400,000 active; AID 588579; purified Pol kappa, fluorescent DNA synthesis assay, 10 min; Potency, µM (top dose mostly 107 µM), inactives show at the top dose activity, negative = inhibition, usual class: inhibitors; Q9UBT6; further: potency means the concentration at half of the fitted maximal effect; on the % scale 0 is the no-effect control and ±100 the full control effect
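Inhibition of 10 nM Pol kappa is measured by a fluorescent read-out at 0 and 10 min following addition of 50 nM substrate (final), with a 15-min room-temperature compound preincubation.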
Pol beta inh: DNA polymerase beta (human) inhibition | P06746 | Pol beta primer extension/strand displacement, fluorescence kinetic | Potency, µM (highest dose often 114 µM), for the others: top-dose activity change, negative = inhibition, hits mostly inhibitors | 1.3% of 340,000 active | AID 485314; further: potency means the concentration at half of the fitted maximal effect; on the % scale 0 is the no-effect control and ±100 the full control effect
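Human Pol beta at 10 nM; strand-displacement substrate 50 nM final. Compound exposure 15 min at room temperature before start, reaction 10 min at room temperature.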
WRN inhibitor: inhibitors of human WRN helicase; WRN helicase unwinding, fluorescent forked duplex, kinetic; Q14191; Potency, µM (series often up to 114 µM), inactives show at the highest dose activity change, negative = inhibition, usual class: inhibitors; 0.46% of 360,000 active; further: potency means the concentration at half of the fitted maximal effect; on the % scale 0 is the no-effect control and ±100 the full control effect; nearly all actives have a fitted effect of over 55% in size
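Enzyme (20 nM final) and test compound sit together 15 min at room temperature before substrate addition. Substrate is a single-forked duplex oligonucleotide (100 nM) labelled with fluorophore and quencher, with 2 mM ATP; helicase unwinding raises red fluorescence, read kinetically.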
PI5P4Ka inh: blocks human PI5P4K alpha kinase activity; PI5P4Kalpha enzyme, ADP-Glo luminescence, 60 min; hits give low values; AID 652105; max response, %; P48426; 1.2% of 330,000 active; active means max response of -50% or lower; inconclusive means between -30% and -50%; inactive means -30% or higher; further: value at the top dose of about 77 µM; on the % scale 0 is the no-effect control and ±100 the full control effect
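Luminescence from ADP-Glo served as readout of PI5P4Kalpha activity in a qHTS format. Reaction: enzyme, substrate, compound, ATP at 5 microM final, 60 min at RT.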
POLI inh: DNA polymerase iota (human) inhibition; Q9UNA4; Potency, µM (titrated, usually from 115 µM), for the others: at the highest dose activity, negative = inhibition, most hits filed as inhibitors; 1% of 390,000 active; AID 588590; Pol iota fluorescent replication assay, 10 min; further: potency means the concentration at half of the fitted maximal effect
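Fluorescent replication assay read twice, at 0 min and 10 min after adding 50 nM (final) substrate. Enzyme (10 nM) and compounds were first incubated 15 min at room temperature; enzyme-free buffer wells were negative controls.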
PGK validate: validation of Trypanosoma brucei phosphoglycerate kinase inhibitors. shares compounds with Pol kappa inh-1. TbPGK coupled GAPDH assay, Kinase-Glo luminescence. Potency, µM (series often up to 57.5 µM), for the others: top-dose activity change, negative = inhibition, hits mostly inhibitors. 79% of 500 active. AID 686980; further: potency means the concentration at half of the fitted maximal effect; on the % scale 0 is the no-effect control and ±100 the full control effect; nearly all actives have a fitted effect of over 65% in size
Pol iota confirm: Inhibitors of human DNA polymerase iota, confirmation | shares compounds with Pol kappa inh-1 | Pol iota primer extension, TAMRA/BHQ fluorescence | Potency, µM, most hits filed as inhibitors | 77% of 1,500 active | AID 720496; further: potency means the concentration at half of the fitted maximal effect
GALK confirm: galactokinase (human) inhibition, confirmation; Potency, µM (top dose mostly 115 µM), for inactives: top-dose activity, negative = inhibition, actives largely listed as inhibitors; shares compounds with Pol eta inh-1; purified GALK, Kinase-Glo ATP depletion luminescence; 70% of 150 active
GALK redox cs: redox cycling activity in phenol red-HRP assay | shares compounds with Pol eta inh-1 | Phenol red-HRP H2O2 redox cycling, absorbance 600 nm | Potency, µM (doses to about 115 µM), for the others: at the top dose activity change, negative = H2O2 signal, actives largely listed as inhibitors | 40% of 150 active | AID 2035
HEK293 tox: counter-screen for GALK inhibitors: HEK293 cell cytotoxicity; HEK-293 viability, ATP luminescence (CellTiter-Glo), 24/48 h; shares compounds with Pol eta inh-1; Potency, µM (doses to about 46.1 µM), for inactives: at the top dose activity change, negative = cytotoxicity, most hits filed as inhibitors; 10% of 170 active; further: potency means the concentration at half of the fitted maximal effect; on the % scale 0 is the no-effect control and ±100 the full control effect
Pol kappa inh-2: Pol kappa (human) inhibition, cherry-pick confirmation; shares compounds with Pol eta inh-1; purified Pol-kappa, fluorescent strand-displacement substrate; Potency, µM, most hits filed as inhibitors; 76% of 920 active; AID 720501; further: potency means the concentration at half of the fitted maximal effect
Pol eta inh-2: confirmation of human DNA polymerase eta inhibitors; shares compounds with Pol eta inh-1; Pol eta primer extension, TAMRA/BHQ fluorescence, 10 min; Potency, µM, hits mostly inhibitors; 64% of 2,600 active; AID 720502; further: potency means the concentration at half of the fitted maximal effect
Starred values were filed as active, the others as inactive; ? = inconclusive; . = not tested or not shown; [ ] = remark or other dose. Unless noted, the call rests on the fitted dose curve; in most records, active means well fitted curve in the direction sought with a large enough effect; inconclusive means small, poorly fitted or top-dose-only effect, or another doubt; inactive means no such curve, though single readings can be large; an effect the other way counts as inactive or inconclusive.

SMILES | Pol eta inh-1 | Pol kappa inh-1 | Pol beta inh | WRN inhibitor | PI5P4Ka inh | POLI inh | Pol iota confirm | Pol kappa inh-2 | Pol eta inh-2 | others
O=C1/C(=C\c2cc(Cl)c(O)c(Cl)c2)SC(=S)N1Cc1ccccc1 | 50µM* | -28% | ? | 11µM* | -102* | 10µM* | 84* | . | . | GALK confirm=27µM*;GALK redox cs=5%;HEK293 tox=?
BrC(=C\c1ccccc1)/C=N/Nc1ccc2nncn2n1 | 50µM* | -23% | ? | -13%[11.6 µM] | -10 | ? | 34* | . | .
O=C(CN1C(=O)/C(=C/c2ccco2)SC1=S)Nc1ccc(C(=O)O)c(O)c1 | 3.5µM* | -8% | 11µM* | 35µM* | -68* | -14% | 15* | . | 6.7* | PGK validate=33µM*
CC1(C)SC2C(NC(=O)C(C(=O)O)c3ccccc3)C(=O)N2C1C(=O)O (stereo not drawn) | . | -5%[60.1 µM] | . | . | . | . | . | . | .
CCCc1ncc(CN2CCC(C(=O)Nc3cccc(-c4cscn4)c3)CC2)cn1 | 2% | -3% | 23% | -6% | -4 | -23% | . | . | .
COc1ccc(C)cc1S(=O)(=O)N1CCc2ccccc2C1 | -13% | -1% | 16% | -2%[57.1 µM] | 3 | 32% | . | . | .
COc1cc(OC)c2c(c1)OC(c1ccccc1)CC2=O (stereo not drawn) | . | -9%[19.4 µM] | . | . | . | . | . | . | .
Cc1[nH][nH]c(=O)c1C(c1ccc(-c2cccc(C(=O)O)c2)o1)c1c(C)[nH][nH]c1=O | 13µM* | 89µM* | 20µM* | ? | ? | 2.2µM* | 67* | . | 30*
Cc1cc(C)cc(NC(=O)N2CCC(C(N)=O)(N3CCCCC3)CC2)c1 | 1% | -3% | 24% | . | . | -8% | . | . | .
NS(=O)(=O)c1ccc(N=Nc2c[nH]c(=O)c(O)c2)cc1 | 22µM* | ? | ? | ? | -63* | 14µM* | . | . | 54* | PGK validate=18µM*
O=C(O)c1ccc(-n2cccc2/C=C2/NC(=O)N(c3cccc(Cl)c3)C2=O)cc1 | 3.5µM* | 16µM* | 2.2µM* | ? | -79* | 2µM* | 3.4* | . | 9.5* | PGK validate=5.8µM*
O=[N+]([O-])c1cc(/C=N/n2c(-c3ccncc3)n[nH]c2=S)ccc1Cl | 50µM* | ? | 2.5µM* | ? | ? | 13µM* | 17* | . | 43*
O=C1C=CC2=C3c4cc(O)c(O)cc4CC3(O)COC2=C1O (stereo not drawn) | 0.79µM* | 1.1µM* | . | 4.5µM* | -90* | 1.3µM* | . | . | . | PGK validate=0.58µM*;GALK confirm=21µM*;GALK redox cs=-3%;HEK293 tox=-7%
Cc1cc(C)c(NC(=O)CN(C)C(=O)c2ccc(OCc3ccccc3)cc2)c(C)c1 | -15% | -3% | . | 7% | -1 | -29% | . | . | .
COc1ccc(S(=O)(=O)N(C)C)cc1NC(=O)CCCSc1ccccc1 | -20% | -8% | 13% | -31% | 1 | -14% | . | . | .
CCOc1ccc(NC(=O)CCS(=O)(=O)c2ccc(Br)cc2)cc1 | 18µM* | 8% | 28µM* | -8%[11.6 µM] | -16 | -13% | . | . | 76* | PGK validate=?
O=[N+]([O-])c1cc(Cl)cc(/C=N/NC(=S)Nc2ccc(S(=O)(=O)N3CCOCC3)cc2)c1O | 79µM* | ? | ? | -32%[11.6 µM] | -85* | ? | ? | . | ?
CN(CC(=O)Nc1ccccc1Cl)C(=O)Cn1cc(C(F)(F)F)cc(Cl)c1=O | 4% | -9% | . | ? | 2 | 18% | . | . | .
Nc1ccc2c(c1)C(=O)c1ccccc1-2 | 8% | -8% | . | -9% | 2 | 3% | . | . | .
O=C(O)CCc1nnc(SCC(=O)Nc2ccc(Cl)c(C(F)(F)F)c2)[nH]c1=O | 1% | -10% | 13% | -18% | -8 | 0% | . | . | . | GALK confirm=?;GALK redox cs=2%;HEK293 tox=-8%
COc1ccc(C(=O)Nc2nnc(S(=O)(=O)N3CCN(c4ccc(C)cc4)CC3)s2)cc1 | 7% | 0% | 13% | . | . | 2% | . | . | .
CCN(CC)CCOC(=O)c1ccc(NC(=O)c2nn(-c3ccc(C)cc3)c(=O)c3c2c2ccccc2n3C)cc1 | 79µM* | -7% | 7.9µM* | . | . | ? | ? | ? | ?
CCc1cccc(NC(=O)Cn2c(=O)n(CC3CCC(C(=O)NC)CC3)c(=O)c3sccc32)c1 (stereo not drawn) | -4% | -2% | -1% | . | . | -11% | . | . | .
COc1cc(/C=N/NC(=O)CSc2cc(C)c(Br)cc2C)ccc1O | ? | -10% | 1% | -9% | -12 | 3% | . | . | .
CC(C)(O)c1ccccc1CC[C@@H](SCC1(CC(=O)O)CC1)c1cccc(/C=C/c2ccc3ccc(Cl)cc3n2)c1 | ? | -35% | . | -7%[11.6 µM] | -3 | 45µM* | ? | 84* | .
Cc1[nH][nH]c(=O)c1C(c1ccc(-c2ccccc2C(=O)O)o1)c1c(C)[nH][nH]c1=O | 11µM* | ? | 10µM* | -19%[11.6 µM] | -2 | 10µM* | 47* | . | 27* | GALK confirm=-11%;GALK redox cs=6.7µM*;HEK293 tox=6%
O=c1cc(-c2ccccc2)oc2cc(O)c(O)c(O)c12 | 3.2µM* | 20µM* | . | ? | -74* | ? | ? | . | 15*

Assay outcomes as filed in PubChem.
